What all share (test): NCI-60 one-dose screen, 48 h (100 = growth as untreated, 0 = no growth, -100 = all killed)
Holding throughout (conditions): 10 µM unless noted

The test system of experiment [1] is NCI-H23 lung.
The test system of experiment [2] is NCI-H226 lung.
Experiment [3] deals with NCI-H322M lung.
Experiment [4] concerns HOP-62 NSCLC.
Experiment [5] concerns NCI-H460 lung.
Experiment [6] concerns HOP-92 NSCLC.
Experiment [7] has as its system NCI-H522 lung.
Experiment [8] deals with A549/ATCC NSCLC.
Experiment [9] deals with 786-0 renal.
In experiment [10] the test system is COLO 205 colon.
For experiment [11], the system named is DU-145 prostate.
Experiment [12] deals with K-562 leukemia.
Experiment [13] concerns MALME-3M melanoma.
For experiment [14], the system named is MDA-MB-231 breast.
Experiment [15] relates to RXF 393 renal.
Experiment [16] deals with SF-268 CNS.
Experiment [17] concerns SF-295 CNS.
The test system of experiment [18] is SF-539 CNS.
For experiment [19], the system named is UACC-257 melanoma.
Experiment [20] has as its system M14 melanoma.

Structures are written as SMILES. Several values for one entry are separate records, joined by “and”; a condition that tells them apart may be missing. Equal values may be shown once. The panel holds about 83,000 compounds, 20% with a hit somewhere; the sample as a whole holds those more often.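 Note: values are percent growth. 100 is the growth of untreated cells, values between 100 and 0 indicate rising inhibition; between -100 and 0 indicates cell death.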 A number with no mark means an inactive call. Activity calls are given as the source filed them. How the source made its calls: active means growth percent below 10; inactive means the rest.

Turning to `O=C(NC(=O)c1ccc(F)c(Cl)c1)NC1CC1`, the growth in [1] is 104% and 98.8%; in experiment [2] it was 99.6% and 90.7%; in experiment [3] it was 113% and 110%; in experiment [4], 107% and 101%; in experiment [5], 100% and 102%; in [6], 99.8%. Besides, the growth in experiment [7] is 75.7% and 85.1%; in [8], 81.8% and 99.2%; in [9] it was 98.7% and 94.1%; in experiment [10], 113% and 108%; in experiment [11] it was 106% and 98.7%; in experiment [12], 78.4% and 95.9%. Further, the growth is 107% and 98.9% in experiment [13]; 117% in [14]; 113% in [15]; 103% in experiment [16]; 104% and 99.5% in experiment [17]; 110% and 98.4% in [18]. Besides, the growth in [19] is 97.3% and 103%; in experiment [20] it was 94.7% and 109%.

In the case of `CC(=O)c1cccc(OC(=O)c2ccccc2)c1`, the growth in experiment [1] was 101%; in [2] it was 101%; in experiment [3], 136%; in [4], 104%; in [5] it was 107%; in [6] it was 82.9%. Also, the growth was 84.7% in experiment [7]; 99% in experiment [8]; 102% in experiment [9]; 107% in experiment [10]; 114% in experiment [11]; 92% in experiment [12]. Moreover, the growth is 110% in experiment [13]; 102% in experiment [14]; 117% in [15]; 106% in [16]; 124% in [17]; 109% in experiment [18]. Further, the growth in experiment [19] is 101%; in experiment [20], 93.1%.

With `COc1ccc(-n2[nH]c3c(cnc4ccccc43)c2=O)cc1`, the growth in experiment [1] was 73.1% and 95.9%; in experiment [2], 103% and 95.3%; in experiment [3] it was 93.2% and 101%; in experiment [4], 100% and 94.5%; in experiment [5], 103% and 108%; in experiment [6], 99.8% and 102%. Besides, the growth was 89.2% in experiment [7]; 92.4% and 102% in experiment [8]; 77.7% and 91.3% in experiment [9]; 137% and 119% in experiment [10]; 95.8% and 101% in experiment [11]; 112% and 90.7% in [12]. The growth is 63.7% and 105% in experiment [13]; 119% in experiment [14]; 110% and 98.3% in [15]; 103% and 106% in experiment [16]; 86.9% and 92.7% in experiment [17]; 87.8% and 93.4% in [18]. The growth is 109% in experiment [19]; 92.3% and 104% in experiment [20].

In the case of `Cc1cc(=NO)cc(C)n1O`, the growth in experiment [1] is 109%; in experiment [2], 114%; in [3] it was 94.3%; in experiment [4], 100%; in experiment [5] it was 107%; in experiment [6] it was 111%. The growth in [7] is 120%; in experiment [8], 113%; in experiment [9] it was 107%; in experiment [10] it was 113%; in experiment [11] it was 101%; in experiment [12], 96.8%. The growth in experiment [13] is 112%; in experiment [14], 118%; in experiment [15] it was 123%; in [16], 99.2%; in experiment [17], 94.4%; in experiment [18] it was 104%. Besides, the figures for the growth in experiment [19] and in experiment [20] were 112% and 108%, respectively.

Take `OCCS`: the growth in experiment [1] was 93.7%; in [2], 98.8%; in experiment [3], 101%; in experiment [4], 97.3%; in experiment [5], 106%; in [6] it was 95.2%. The growth in experiment [7] was 102%; in [8], 95.1%; in experiment [9], 94.2%; in experiment [10], 107%; in experiment [11] it was 104%; in [12], 91.4%. Besides, the growth is 101% in experiment [13]; 99.3% in [14]; 110% in [15]; 99.5% in [16]; 101% in [17]; 100% in [18]. Also, the growth in [19] was 90.9%; in [20] it was 97.6%.

With `Cn1c(-c2ccccc2)cc(=O)cc1-c1ccccc1`, the growth in [1] is 73.8%; in experiment [2], 101%; in [3], 97%; in [4], 98.3%; in experiment [5], 37.8%; in experiment [6] it was 90.3%. Moreover, the growth in experiment [7] was 56.4%; in experiment [8], 96.4%; in experiment [9], 106%; in experiment [10] it was 96.9%; in [11], 3.58% (active); in experiment [12], 99.8%. Also, the growth in experiment [13] is 122%; in experiment [14] it was 88.8%; in experiment [15], 62%; in experiment [16], 89.9%; in [17] it was 93.7%; in experiment [18], 111%. For the same molecule, the growth in experiment [19] was 95.1%; in experiment [20], 97.7%.

With `Cc1cccc(Cl)c1N`, the growth in experiment [1] was 99.6%; in [2], 118%; in experiment [3], 127%; in [4], 104%; in [5] it was 107%; in experiment [6], 94.1%. Moreover, the growth in experiment [7] was 105%; in experiment [8] it was 96.4%; in [9], 113%; in experiment [10], 119%; in [11], 109%; in experiment [12], 107%. The growth in experiment [13] is 111%; in [14], 114%; in [15], 126%; in [16] it was 105%; in [17] it was 102%; in experiment [18] it was 111%. In addition, the values for the growth in experiment [19] and in [20] were 95.5% and 105%, respectively.

The record behind these values is PubChem BioAssay (NCI).
